High-throughput results from PubChem.
The list is not random: actives were taken first. Their share in the collection is about 8%.
FMDV inh: High Throughput Screening for Foot and Mouth Disease Virus Antivirals. FMDV antiviral cell-based qHTS. Potency, µM (highest dose often 57.9 µM), inactives show at the top dose activity change, negative = inhibition, hits mostly inhibitors. hit rate 1.2% among 410,000. AID 1159524, 2015; calls by dose curve; tested in HEK293T cells; further: read-out not given here; potency means the concentration at half of the fitted maximal effect; on the % scale 0 is the no-effect control and ±100 the full control effect; nearly all actives have a fitted effect of over 45% in size
SARS PLpro yeast: qHTS of Yeast-based Assay for SARS-CoV PLP; S. cerevisiae expressing SARS-CoV PLpro, growth rescue; Potency, µM (doses to about 32.9 µM), for inactives: at the top dose activity, positive = growth rescue, most hits filed as activators; hit rate 0.19% among 330,000; AID 485353, 2010; calls by dose curve; further: potency means the concentration at half of the fitted maximal effect; 0% is about no effect; nearly all actives have a fitted effect of over 55% in size
HCMV antiviral: qHTS Assay for inhibitors of the human cytomegalovirus (HCMV). HFF cells, HCMV-luciferase reporter, 72 h; hits give low values. activity change, negative = inhibition, % at 57.5 µM. hit rate 4.5% among 410,000; in the data active means activity change below about -60%; inconclusive means no clear call, values can overlap the other calls; inactive means above about -39%; further: on the % scale 0 is the no-effect control and ±100 the full control effect
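Human foreskin fibroblasts infected with luciferase-reporter HCMV at MOI 1 PFU/cell, compounds at two doses. Luciferase measured 72 h post infection; normalized to buffer-only basal and Salinomycin (10uM) controls.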
Lassa entry inh: qHTS for Inhibitors of binding or entry into cells for Lassa Virus; Lassa virus pseudotype entry inhibition, cell reporter; Potency, µM (top dose mostly 37.9 µM), inactives show at the highest dose activity change, negative = inhibition, usual class: inhibitors; hit rate 1.2% among 300,000; calls by dose curve; tested in HEK293 cells; further: potency means the concentration at half of the fitted maximal effect; on the % scale 0 is the no-effect control and ±100 the full control effect; nearly all actives have a fitted effect of over 50% in size
MARV entry inh: qHTS for inhibitors of binding or entry into cells for Marburg Virus. Marburg virus pseudotyped entry inhibition, cell reporter. Potency, µM (top dose mostly 37.8 µM), without a hit: top-dose activity change, negative = inhibition, most hits filed as inhibitors. hit rate 1.8% among 300,000; calls by dose curve; tested in HEK293 cells; further: potency means the concentration at half of the fitted maximal effect; on the % scale 0 is the no-effect control and ±100 the full control effect
HCV inhibitor: qHTS Assay for Inhibitors of Hepatitis C Virus (HCV). Huh7.5.1 HCVcc-Cre infection, luciferase reporter, 44 h. Potency, µM (series often up to 41.8 µM), without a hit: at the top dose activity change, negative = inhibition, usual class: inhibitors. hit rate 3.4% among 340,000. AID 651820, 2012; active means well fitted inhibition curve with a large enough effect; inconclusive means small, poorly fitted or top-dose-only effect, or another doubt; inactive means no such curve, though single readings can be large or run the other way; further: potency means the concentration at half of the fitted maximal effect; on the % scale 0 is the no-effect control and ±100 the full control effect
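Cells (1,000/well) were plated 4 h before compound, then infected with HCVcc-Cre virus (~0.5 moi). After 44 h further culture, infection was read as luciferase luminescence following a 15 min substrate incubation at room temperature.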
* marks the source's active call; other numbers are inactive results; ? = inconclusive; nt = no result shown; [ ] = dose if it differs, or a comment.

SMILES | FMDV inh | SARS PLpro yeast | HCMV antiviral | Lassa entry inh | MARV entry inh | HCV inhibitor
CC1(C(=O)Nc2ccc3[nH]ncc3c2)CCN1C(=O)CC(c1ccccc1)c1ccccc1 (stereo not drawn) | ? | nt | 0.0 | nt | nt | nt
Cc1ccc(NC(=O)c2cnn3c(C(F)F)cc(-c4ccccc4)nc23)cc1F | ? | nt | -27.2 | 14.6%[46.1 µM] | ? | nt
O=C(CSc1nc2c([nH]c3ccccc32)c(=O)n1-c1cccc(Cl)c1)c1ccccc1 | -17.7% | nt | 3.1 | 1.9%[46.1 µM] | nt | nt
Cc1cc(SCC(=O)Nc2ccc(O)cc2)n2nc(C)c(-c3ccccc3)c2n1 | -24.0% | 1.2% | -61.9* | -3.7% | -27.9%[46.1 µM] | ?
O=C(N/N=C/c1ccco1)C1CC1 | -15.8% | -1.5% | -23.1 | 19.4% | 13.8% | -2.7%
CCOC(=O)c1c(NC(C)=O)sc2c(OCC(O)CN(CC)CC)c(Br)ccc12 (stereo not drawn) | 14.2% | 0.3% | -101.2* | 2.51µM* | 11.2µM* | 5.62µM*
COc1ccccc1CNC(=O)c1ccc2[nH]c(C)c(C)c2c1 | 2.6% | nt | 61.7 | ? | nt | nt
COc1cccc(/C=C2\SC(=O)N(CCC(=O)N3CCCCC3CCO)C2=O)c1 (stereo not drawn) | -24.1% | 11.2% | -35.2 | nt | nt | ?
CC1(CO)COC2(OC1)C(=O)Nc1ccccc12 (stereo not drawn) | -4.7% | 0.8% | -75.7* | 0.7%[46.1 µM] | 3.8% | 7.4%
COc1ccc(NC(=O)CCN2C(=O)c3ccccc3C2=O)c(OC)c1 | 5.4% | -1.6% | 6.2 | 1.6% | -2.9% | 0.9%
CCc1cc2c(=O)n(Cc3ccco3)c(SCC(=O)N3CCCc4ccccc43)nc2s1 | -14.0% | -6.3% | 17.7 | ? | ? | 10µM*
CCOc1ccc(S(=O)(=O)NCCC(=O)N2CCN(Cc3ccccc3)CC2)cc1 | -26.7% | -2.6% | -28.3 | -6.7% | -28.3% | -5.6%
Cc1ccc(NC(=O)CC(=O)c2ccc([N+](=O)[O-])cc2)cc1S(=O)(=O)Nc1cccc(Cl)c1 | -19.7% | 0.1% | ? | ? | ? | 10µM*
CCOC(=O)c1cc(-c2ccccc2)n(CC(=O)Nc2ccccc2OCC)c1C | -17.5% | nt | -16.5 | ? | nt | nt
CC(C)=NNc1ncnc2nc[nH]c12 | 13.8% | nt | -8.6 | -18.1% | 1.6% | -26.7%
O=C(CCS(=O)(=O)c1nc(-c2ccc3c(c2)OCO3)cc(C(F)(F)F)n1)Nc1ccccc1C(F)(F)F | -14.0% | nt | 4.7 | 22.7%[46.1 µM] | -29.5%[46.1 µM] | nt
OC(c1ccco1)c1nc(-c2ccc(F)c(Cl)c2)cs1 (stereo not drawn) | 37.5% | nt | -64.7* | nt | nt | nt
CN(C)c1ccc(/C=C2/C(=N\O)C3CCN2CC3)cc1 | 9.1% | -1.2% | -98.2* | 5.4%[46.1 µM] | 5.1%[46.1 µM] | -13.5%
O=C1CSC2(C(=O)N(Cc3ccccc3F)c3ccccc32)N1c1cccc(C(F)(F)F)c1 (stereo not drawn) | ? | nt | -26.7 | ? | nt | nt
COCC(=O)Nc1sc2c(c1C(=O)OC)CCC(C)C2 (stereo not drawn) | 7.3% | -4.9% | -7.8 | 15.7% | -0.8% | 7.08µM*
COc1ccc(C)c2sc(N(CCN(C)C)C(=O)/C=C/c3cccs3)nc12 | -16.5% | -0.8% | ? | nt | nt | 14.1µM*
O=C(NC1CCCc2ccccc21)c1c(F)cccc1Cl (stereo not drawn) | 0.5% | 0.6% | -66.8* | -9.8% | 3.9%[46.1 µM] | -4.5%
Cc1ccc(C(=O)CSc2cnc3ccccc3n2)cc1C | ? | -34.8% | -60.9* | ? | 18.4µM* | -28.5%
O=C(C1CCN(Cc2ccccc2)CC1)N1CCN(C/C=C/c2ccccc2)CC1 | ? | -8.6% | -33.2 | ? | 14.1µM* | ?
N#Cc1c(N2CCN(c3ccc([N+](=O)[O-])cc3)CC2)[n+](=O)c2ccc(Cl)cc2n1[O-] | ? | nt | 4.8 | 10µM* | ? | ?
COc1ccc(Nc2ccc3cc(S(=O)(=O)N4CCCC4)ccc3n2)cc1OC | -29.5% | nt | -8.9 | -20.5%[46.1 µM] | nt | nt
c1ccc(CCc2nc(-c3cccnc3)no2)cc1 | 41.6% | -1.8% | 9.5 | 3.7% | 2.7%[46.1 µM] | 11.2µM*
C[C@H](CO)N1C[C@H](C)[C@@H](CN(C)C)Oc2c(NC(=O)C3CC3)cccc2C1=O | 27.9% | -2.0% | -21.5 | nt | nt | 3.16µM*
